Experimental findings from PubChem BioAssay are described below.

Several values for one entry are separate records, joined by “and”; a condition that tells them apart may be missing. Equal values may be shown once. Activity calls are given as the source filed them. Unless noted, no rule for the calls is given here.

A short description of experiment [1]: resazurin metabolic signal in HepG2 cells – cell-based, resazurin fluorescence, 24 h, PK04 Diversity Set, profiling panel (AID 1172). The following applies: HepG2 viability, higher = more signal.
The nature of experiment [2]: budding yeast growth changes without added modifier – OD600, strain BY4716, 24 h, basal condition, primary screen (AID 1173). The following applies: S. cerevisiae BY4716 growth, OD600, 24 h; higher = more signal, called active from +8 up or from −8 down.
A short description of experiment [3]: viability profiling in MM1S myeloma cells – cell-based, resazurin fluorescence, basal, 24 h, PK04 Diversity Set, profiling panel (AID 1174).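 Also: MM1S multiple myeloma cell line.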 The conditions noted are these: higher = more signal, called active from +8 up or from −8 down.
The target in experiment [4] is Dihydroorotate dehydrogenase (quinone), mitochondrial (Plasmodium falciparum (isolate 3D7)) (UniProt Q08210). As to the kind of experiment: inhibition of P. falciparum DHODH – biochemical, C-terminal His tag, absorbance 600 nm, primary screen (AID 1175).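 Also: recombinant parasite enzyme with a five histidine tag at its C terminus.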 The following applies: PfDHODH enzyme, DCIP absorbance 600 nm; higher = more signal, called active from +8 up or from −8 down.
Sequence of Dihydroorotate dehydrogenase (quinone), mitochondrial (Plasmodium falciparum (isolate 3D7)) (Q08210 whole entry, looked up): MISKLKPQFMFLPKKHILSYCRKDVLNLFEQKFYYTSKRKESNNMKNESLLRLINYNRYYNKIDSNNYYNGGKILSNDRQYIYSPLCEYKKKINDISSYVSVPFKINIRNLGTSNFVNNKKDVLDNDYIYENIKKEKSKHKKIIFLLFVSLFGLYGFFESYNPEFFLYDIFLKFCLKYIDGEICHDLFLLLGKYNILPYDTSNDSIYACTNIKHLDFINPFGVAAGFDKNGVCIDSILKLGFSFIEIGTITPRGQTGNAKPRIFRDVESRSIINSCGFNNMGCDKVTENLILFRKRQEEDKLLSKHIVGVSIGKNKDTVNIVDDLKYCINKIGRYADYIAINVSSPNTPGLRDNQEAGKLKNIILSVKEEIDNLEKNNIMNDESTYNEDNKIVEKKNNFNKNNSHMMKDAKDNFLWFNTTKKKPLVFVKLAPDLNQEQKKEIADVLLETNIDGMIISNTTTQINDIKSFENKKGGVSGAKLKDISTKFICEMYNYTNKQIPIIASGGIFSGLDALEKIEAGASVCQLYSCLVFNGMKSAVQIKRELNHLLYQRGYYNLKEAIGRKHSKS

Experiment [5] is described as follows: inhibition of PAO1 biofilm formation – strain PAO1, LB-PBS medium, absorbance 600 nm, primary screen (AID 1176). The following applies: P. aeruginosa PAO1 growth/biofilm, A600, 12 h; higher = more signal.
The nature of experiment [6]: growth modulation of vineyard yeast isolate – strain RM11-1a, OD600, basal, 24 h, primary screen (AID 1177).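 Also: cultures grown under basal conditions with no added stressor.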 The following applies: S. cerevisiae RM11-1a growth, OD600, 24 h; higher = more signal, called active from +8 up or from −8 down.
A short description of experiment [7]: growth of efflux-deficient E. coli DRC39 – strain DRC39, OD650, 24 h, E. coli filamentation inducers, primary screen (AID 1178).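 Also: growth measured as culture turbidity by optical density at 650 nm.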 The following applies: E. coli DRC39 acrAB, higher = more signal, called active from +8 up or from −8 down.
Experiment [8] can be described thus: growth of efflux-deficient E. coli DRC39 – strain DRC39, OD650, 48 h, E. coli filamentation inducers, primary screen (AID 1179).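 Also: screen aims at cell division blockers that make cells filament.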 The conditions noted are these: E. coli DRC39 delta-acrAB growth, higher = more signal, called active from +8 up or from −8 down.
The nature of experiment [9]: viability profiling in RPMI8226 myeloma cells – cell-based, resazurin fluorescence, basal, 24 h, PK04 Diversity Set, profiling panel (AID 1180).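 Also: RPMI8826 multiple myeloma cell line at 5000 cells per well.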 The conditions noted are these: higher = more signal.
For experiment [10], the target named is E3 ubiquitin-protein ligase XIAP (Homo sapiens) (UniProt P98170). As to the kind of experiment: small molecules binding XIAP protein – biophysical, small-molecule microarray, fluorescence 635 nm, primary screen (AID 1181).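 Also: score merges 667 nm emission and signal to noise over triplicate slides.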 The following applies: higher = more signal.
Sequence of E3 ubiquitin-protein ligase XIAP (Homo sapiens) (P98170 whole entry, looked up, the tested form may be a part): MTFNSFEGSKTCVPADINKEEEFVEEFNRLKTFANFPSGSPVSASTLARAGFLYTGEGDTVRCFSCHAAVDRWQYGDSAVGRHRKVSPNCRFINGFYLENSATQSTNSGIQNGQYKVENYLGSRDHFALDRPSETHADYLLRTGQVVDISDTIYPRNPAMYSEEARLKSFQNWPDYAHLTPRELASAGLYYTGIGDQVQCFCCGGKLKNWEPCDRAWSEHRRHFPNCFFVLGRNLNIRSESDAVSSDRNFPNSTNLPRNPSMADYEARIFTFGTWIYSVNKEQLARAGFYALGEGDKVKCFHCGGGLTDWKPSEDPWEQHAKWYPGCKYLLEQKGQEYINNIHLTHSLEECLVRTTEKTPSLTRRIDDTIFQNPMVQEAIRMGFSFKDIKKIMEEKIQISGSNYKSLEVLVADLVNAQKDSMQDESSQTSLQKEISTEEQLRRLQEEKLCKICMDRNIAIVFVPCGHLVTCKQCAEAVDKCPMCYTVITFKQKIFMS
In experiment [11] the test system is XIP peptide (Xip251-270) binding. As to the kind of experiment: XIP fragment 251-270 binding compounds – biochemical, small-molecule microarray, fluorescence 635/667 nm, 0.1 µg/mL protein, primary screen (AID 1182). The following applies: fluorescent protein binding, 635 nm, higher = more signal, called active from +8 up or from −8 down.
The test system of another experiment is XIP peptide (Xip251-270). Description: compounds binding XIP fragment 251-270 – biochemical, small-molecule microarray, fluorescence 635/667 nm, 0.5 µg/mL protein, primary screen (AID 1183). The following applies: fluorescence 635 nm, higher = more signal.
The nature of experiment [12]: blood-stage malaria parasite viability loss – strain 3D7, DAPI fluorescence, 100 nL, primary screen (AID 1184).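 Also: parasites grown inside human red blood cells in medium with human serum.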 The following applies: P. falciparum 3D7 growth, 3 d, higher = more signal.
Experiment [13] deals with Homeobox protein Hox-A13 (Mus musculus) (UniProt Q62424). Description: disruptors of Hoxa13 oligonucleotide interaction – biochemical, fluorescence polarization, labeled oligonucleotide, primary screen (AID 1185). The conditions noted are these: Hoxa13:DNA binding, 15 min, higher = more signal, called active from +8 up or from −8 down.
Sequence of Homeobox protein Hox-A13 (Mus musculus) (Q62424 whole entry, looked up): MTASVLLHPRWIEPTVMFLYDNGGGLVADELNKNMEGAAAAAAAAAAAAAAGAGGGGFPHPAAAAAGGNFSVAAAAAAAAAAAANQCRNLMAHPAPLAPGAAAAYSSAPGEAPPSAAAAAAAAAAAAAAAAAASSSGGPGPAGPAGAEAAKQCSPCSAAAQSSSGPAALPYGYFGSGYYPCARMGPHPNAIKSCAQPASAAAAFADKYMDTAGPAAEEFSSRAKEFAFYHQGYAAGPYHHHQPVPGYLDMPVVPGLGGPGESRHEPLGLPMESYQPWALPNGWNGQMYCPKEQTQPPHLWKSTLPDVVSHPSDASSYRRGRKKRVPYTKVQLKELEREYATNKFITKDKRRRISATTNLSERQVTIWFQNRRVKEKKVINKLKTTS
Experiment [14] is described as follows: blockers of DNA damage checkpoint Chk1 activation – imaging, HeLa, hydroxyurea, phospho-Chk1 antibody, percent positive cells, primary screen (AID 1186). The conditions noted are these: hydroxyurea-induced phospho-Chk1 immunofluorescence imaging, higher = more signal.
Experiment [15] in a line: blockers of DNA damage checkpoint Chk1 activation – imaging, HeLa, hydroxyurea, phospho-Chk1 nuclear intensity, primary screen (AID 1187). The conditions noted are these: hydroxyurea-induced phospho-Chk1 immunofluorescence imaging, higher = more signal.

For the compound `C=CCN(Cc1ccccc1)C(=O)C1N(CCOCCO)C(=O)C2C(C(=O)O)C3C=CC21O3` (stereo not given), the z-score is 0.649 and -0.0686 in experiment [1]; -1.56 (inactive) and 0.494 (inactive) in experiment [2]; 1.22 (inactive) and -0.234 (inactive) in experiment [3]; -0.18 (inactive) in [5]; -1.46 (inactive) and 0.356 (inactive) in [6]; 1.55 (inactive) and 0.0673 (inactive) in [7]. Besides, the z-score in experiment [8] is 1.05 (inactive) and -0.12 (inactive); in [9], 0.795 and -0.418; in experiment [12], -0.506 and -0.253; in experiment [13] it was 0.429 (inactive) and -0.659 (inactive); in [14], -0.0844 (inactive) and 1.49 (inactive); in experiment [15], 0.031 (inactive) and 1.13 (inactive). Also, the composite z-score in [4] was -3.5 (inactive) and -0.648 (inactive); in experiment [10] it was -0.02 and -0.291; in [11] it was 0.463 (inactive) and -0.202 (inactive); in the experiment on XIP peptide (Xip251-270), -1.03 and -0.657.
For the compound `O=C1NC(=O)C2C1C=CC(C(O)c1ccc([N+](=O)[O-])cc1)N2Nc1ccc(Cl)cc1Cl` (stereo not given), the z-score was -1.01 and 0.266 in experiment [1]; -8.52 (active) and -8.8 (active) in experiment [2]; 0.52 (inactive) and -0.103 (inactive) in [3]; 2.4 (inactive) and 2.49 (inactive) in experiment [5]; -0.728 (inactive) and -1.12 (inactive) in [6]; -0.0259 (inactive) and 0.6 (inactive) in [7]. The z-score in [8] was -0.568 (inactive) and 0.615 (inactive); in experiment [9], 0.425 and 0.122; in experiment [12], 0.698 and 0.664; in [13], -5.8 (inactive); in [14] it was -0.85 (inactive) and -0.665 (inactive); in [15], -1.15 (inactive) and -0.297 (inactive). In addition, the composite z-score in [4] was -0.87 (inactive) and -1.11 (inactive); in experiment [10], -0.0102 and 0.0975; in experiment [11], 0.376 (inactive) and 0.385 (inactive); in the experiment on XIP peptide (Xip251-270) it was 0.762 and 0.163.
On to `CC(CO)N1C(=O)[C@@H]2C3C(=O)OCCC=C[C@H]3OC23C=CCN(c2ccc4ccccc4c2)C(=O)[C@@H]13` (stereo not given in full), for which the z-score in [1] was -0.406 and 0.0336; in [2], 0.425 (inactive) and -0.0343 (inactive); in [3], -0.832 (inactive) and -0.602 (inactive); in [5], -0.0837 (inactive) and -0.649 (inactive); in experiment [6], 1.44 (inactive) and -0.636 (inactive); in experiment [7] it was -0.881 (inactive) and -0.593 (inactive). The z-score was -0.987 (inactive) and -0.714 (inactive) in [8]; -0.406 and -0.233 in experiment [9]; -0.526 and 0.0547 in experiment [12]; -6.14 (inactive) and -5.9 (inactive) in experiment [13]; -0.437 (inactive) and 0.0615 (inactive) in experiment [14]; 0.0032 (inactive) and 0.0969 (inactive) in experiment [15]. Also, the composite z-score is -5.1 (inactive) and -0.281 (inactive) in [4]; 0.172 and 0.232 in experiment [10]; 0.62 (inactive) and -0.143 (inactive) in [11]; 0.713 and 0.135 in the experiment with XIP peptide (Xip251-270).
With `C=CCN(C(=O)C(c1cccs1)N(C(=O)/C=C\C(=O)O)c1ccc(CCO)cc1)C(C)(C)C` (stereo not given), the z-score in experiment [1] is -0.388 and -0.35; in experiment [2], -2.06 (inactive) and -0.483 (inactive); in [3] it was 0.448 (inactive) and 0.224 (inactive); in [5], 0.289 (inactive) and -0.332 (inactive); in experiment [6], -0.0345 (inactive) and -0.122 (inactive); in [7] it was 0.592 (inactive) and -0.113 (inactive). The z-score in [8] was 0.864 (inactive) and 0.356 (inactive); in [9] it was 0.0456 and 0.0755; in experiment [12], -0.21 and -0.719; in experiment [13], 0.0682 (inactive) and -0.369 (inactive); in [14], 0.632 (inactive) and 1.03 (inactive); in experiment [15] it was 0.344 (inactive) and 0.743 (inactive). Also, the composite z-score in experiment [4] was -2.45 (inactive) and -0.818 (inactive); in experiment [10] it was -0.232 and -0.145; in [11] it was 0.356 (inactive) and 1.08 (inactive); in the experiment with XIP peptide (Xip251-270), -0.998 and 0.187.
`C[N+](C)(C)CCCCCCNC(=O)[C@H]1C[C@H]2C(=O)N[C@@H](CCCC[N+](C)(C)C)C(=O)N2[C@H]1c1ccc(O)cc1`: the z-score in experiment [1] is -0.0179 and -0.609; in [2], -0.214 (inactive) and 0.205 (inactive); in experiment [3] it was -0.0993 (inactive) and -1.52 (inactive); in experiment [5], 2.63 (inactive) and 0.351 (inactive); in experiment [6], 0.281 (inactive) and 0.826 (inactive); in [7] it was 0.0781 (inactive) and 0.75 (inactive). The z-score in experiment [8] was -0.978 (inactive) and 1.03 (inactive); in experiment [9], -0.818 and -0.584; in experiment [12], -1.28 and 0.581; in experiment [13] it was 0.627 (inactive) and -1.31 (inactive); in experiment [14], -0.563 (inactive) and 0.0546 (inactive); in experiment [15] it was -0.225 (inactive) and -0.0689 (inactive). For the same compound, the composite z-score in experiment [4] is -1.01 (inactive) and -0.373 (inactive); in experiment [10], -0.22 and -0.265; in experiment [11], 0.0514 (inactive) and -0.283 (inactive); in the experiment with XIP peptide (Xip251-270) it was 0.0535 and -0.189.
